PubChem BioAssay (EPA / NIEHS)
Several values for one entry are separate records, joined by “and”; a condition that tells them apart may be missing. Equal entries are not always repeated. Some compounds were tested as several samples or in several runs, with calls that do not always agree. Activity calls are given as the source filed them. How the source made its calls: active means hit-call score of the fitted dose curve at least 0.9, where 1 is the maximum; inactive means score below 0.9.

The compounds below were run against Cellular tumor antigen p53 (Homo sapiens) (UniProt P04637) (assay: ATG_p53_CIS: Attagene CIS-FACTORIAL HepG2 Assay for human p53 Transcription Factor (AID 2282994)). Details: HepG2 p53 cis-element reporter, Attagene mRNA; actives raise or lower the signal.
Cellular tumor antigen p53 (Homo sapiens), sequence (P04637 whole entry, looked up): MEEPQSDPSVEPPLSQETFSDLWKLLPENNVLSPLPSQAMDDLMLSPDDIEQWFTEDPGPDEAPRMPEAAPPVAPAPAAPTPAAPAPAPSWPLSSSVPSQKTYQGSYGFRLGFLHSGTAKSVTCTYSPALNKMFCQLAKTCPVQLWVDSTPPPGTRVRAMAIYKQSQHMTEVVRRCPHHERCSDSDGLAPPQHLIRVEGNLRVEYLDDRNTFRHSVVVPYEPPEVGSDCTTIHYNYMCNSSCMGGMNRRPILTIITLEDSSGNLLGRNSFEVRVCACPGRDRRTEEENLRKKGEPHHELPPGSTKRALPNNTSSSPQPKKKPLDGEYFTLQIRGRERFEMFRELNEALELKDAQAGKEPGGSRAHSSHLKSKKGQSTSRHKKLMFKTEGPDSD
Experimental: ATG_CIS is a cell-based, multiplexed-readout assay that uses HepG2, a human liver cell line, with measurements taken at 24 hours after chemical dosing in a 24-well plate.ATG_p53_CIS is one of 52 assay component(s) measured or calculated from the ATG_CIS assay. It is designed to make measurements of mRNA induction, a form of inducible reporter, as detected with fluorescence intensity signals by Reverse transcription polymerase chain reaction (RT-PCR) and Capillary electrophoresis technology.Data from the assay component ATG_p53_CIS was analyzed into 1 assay endpoint. This assay endpoint, ATG_p53_CIS, was analyzed with bidirectional fitting relative to DMSO as the negative control and baseline of activity. Using a type of inducible reporter, measures of mRNA for gain or loss-of-signal activity can be used to understand the reporter gene at the transcription factor-level as they relate to the gene TP53. Furthermore, this assay endpoint can be referred to as a primary readout, because this assay has produced multiple assay endpoints where this one serves a reporter gene function. To generalize the intended target to other relatable targets, this assay endpoint is annotated to the dna binding intended target family, where the subfamily is tumor suppressor.
Human liver HepG2 cells are transiently transfected with multiple reporter transcription units (MRTUs) in 6-well plates using FuGene 6 reagent (Roche; 3 ml FuGene/1 mg DNA). The MRTU constructs are regulated by a cis-regulating element (promoter). […] A major difference between the CIS and TRANS system is that in CIS activities of endogenous TFs are measured, whereas the TRANS assay evaluates changes in activities of exogenous, chimeric NR-Gal4 proteins. […] At the end of 24 hour incubation, total RNA was isolated using TriZol reagent (Invitrogen). The isolated RNA is then reverse-transcribed using oligo(dT) primer and Mo-MLV reverse transcriptase (Invitrogen) with DNAse I (Ambion) treatment for 30 min. The one-tenth of the produced cDNA was amplified by PCR using Taq DNA polymerase (Invitrogen) and two reporter sequence-specific primers. The PCR products were fluorescently labeled by primer extension with 6-arboxyfluorescein (6-FAM) 5'-labeled reporter sequence-specific primer (2 min at 95 C, 20 s at 68 C and 10 min at 72 C) and these products were digested with 5U of HpaI (New England Biolabs) for 2h at 37 C. The fragments were purified using Qiaquick PCR columns (Qiagen), analyzed on an ABI 3130xL genetic analyzer (Applied Biosystems) with peak positions identified by using a set of X-rhodamine (ROX)-labeled MapMarker1000 molecular weight standards (BioVentures). The raw capillary electrophoresis data was processed using Attagraph software (Attagene).

| Compound | AC50 | outcome |
| --- | --- | --- |
| CCCCC/C=C\C=C\C(=O)OCC | 156 µM (active) | – |
| CC1=CC[C@@H](C(C)(C)O)CC1 | – | inactive |
| c1ccc(OCCOc2ccccc2)cc1 | – | inactive |
| CNC(=C[N+](=O)[O-])NCCSCc1ccc(CN(C)C)o1 | – | inactive |
| O=C1CCC(=O)N1 | – | inactive |
| Nc1ccc(O)c(N)c1 | – | inactive |
| C[C@]12CC[C@@H]3c4ccc(O)cc4CC[C@H]3[C@@H]1CC[C@@H]2O | 19.8 µM (active) and 21.3 µM (active) and 12.8 µM (active) | inactive |
| Nc1cc([N+](=O)[O-])ccc1C(=O)O | – | inactive |
| CCCCCCCCSCc1cc(C)c(O)c(CSCCCCCCCC)c1 | – | inactive |
| CC1(C)CC(=O)CC(C)(C)N1 | – | inactive |
| CCOc1ccc(NC(C)=O)cc1 | – | inactive |
| O=C(c1ccc(OCCN2CCCCC2)cc1)c1c(-c2ccc(O)cc2)sc2cc(O)ccc12 | 9.07 µM (active) and 14.9 µM (active) and 15.1 µM (active) | inactive |
| O=[N+]([O-])c1cc(N(CCO)CCO)ccc1NCCO | – | inactive |
| CC1=CC(O)CC(C)(C)C1 (stereo not given) | – | inactive |
| CC(CO)c1ccccc1 (stereo not given) | – | inactive |
| CCC(=O)OC/C=C(\C)CCC=C(C)C | – | inactive |
| O=c1cc[nH]cc1 | – | inactive |
| CN(C)c1ccc(C=O)cc1 | – | inactive |
| CC(CCO)CC(C)(C)C (stereo not given) | – | inactive |

| Compound | AC50 | outcome |
| --- | --- | --- |
| COc1ccc(C(C)=O)cc1 | – | inactive |
| CCCCOCCOCCO | – | inactive |
| C=C/C(C)=C/C/C=C(\C)CCC=C(C)C | – | inactive |
| CC(=O)C1=C(C)[C@@H]2C[C@@]3(C1)[C@H](C)CC[C@H]3C2(C)C | 100 µM (active) | – |
| CC(=O)CC(=O)N(C)C | – | inactive |
| [Cu+] | – | inactive |
| CCCCCC1CCC(=O)O1 (stereo not given) | – | inactive |
| CC(=O)c1ccc2ccccc2c1 | – | inactive |
| O=C1OCc2ccccc21 | – | inactive |
| CC(O)COCC(C)O (stereo not given) | – | inactive |
| N#CCCCC(C#N)CCC#N (stereo not given) | – | inactive |
| CC=CC(=O)C1=C(C)C=CCC1(C)C | – | inactive |
| C1=COCCC1 | – | inactive |
| c1ccc2c(c1)-c1ccc3ccc4cccc5cc-2c1c3c45 | – | inactive |
| CCCCCCC(O)CCOC(C)=O (stereo not given) | – | inactive |
| CC/C=C\CCOC(C)OCC (stereo not given) | – | inactive |
| N=C1N=C(N)c2ccccc21 | – | inactive |
| CCC(C)(C)C1CCC(OC)CC1 (stereo not given) | – | inactive |
| CC(C)CCOC(=O)CC(C)C | – | inactive |
